Compounds with a hit are over-represented: about 4% of the library has one in this group of screens.
MazF activator = MazEF (E. coli) toxin RNase activation. P0AE70. FAM/BHQ RNA-DNA oligo cleavage fluorescence, 5 h. activation, % at 20 µM. 0.32% of 350,000 active. AID 504720; in the data active = activation above about 50%
Target sequence (P0AE70 whole entry, looked up): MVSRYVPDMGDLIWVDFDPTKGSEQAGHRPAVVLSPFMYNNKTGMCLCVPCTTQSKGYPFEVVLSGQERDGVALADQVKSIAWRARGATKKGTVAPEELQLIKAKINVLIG
Anthrax LF inh2 = anthrax lethal factor protease inhibition; 0.12% of 360,000 active; multiplex microsphere protease cleavage assay, LF; inhibition, % at 10 µM; in the data active = inhibition above about 30%; inconclusive = no clear call, values can overlap the other calls
DUSP3 inh = DUSP3 (human) phosphatase inhibition; recombinant VHR phosphatase, pNPP absorbance; P51452; 0.52% of 290,000 active; inhibition, % at 13.3 µM; in the data active = inhibition above about 50%
Target sequence (P51452 whole entry, looked up): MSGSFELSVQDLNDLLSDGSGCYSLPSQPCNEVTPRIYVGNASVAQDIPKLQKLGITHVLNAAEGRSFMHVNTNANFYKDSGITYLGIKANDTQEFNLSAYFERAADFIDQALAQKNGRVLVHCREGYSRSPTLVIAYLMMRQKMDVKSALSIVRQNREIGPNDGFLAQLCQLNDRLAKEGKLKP
Bead autofluor = counter-screen for toxin protease inhibitors: compound fluorescence; 3.1% of 360,000 active; fluorescence intensity (no concentration beside the values); compound autofluorescence counterscreen, microsphere flow cytometry; active compounds read high; in the data active = fluorescence intensity above about 16000; inconclusive = no clear call, values can overlap the other calls
BoNT-A LC inh2 = blocks Botulinum neurotoxin A light chain protease; multiplex microsphere protease substrate cleavage, flow cytometry; inhibition, % at 10 µM; 0.17% of 360,000 active; in the data active = inhibition above about 30%; inconclusive = no clear call, values can overlap the other calls
BoNT F protease = inhibitors of Botulinum neurotoxin F light chain protease; Multiplex microsphere protease cleavage assay, flow cytometry; inhibition, % at 10 µM; 0.22% of 360,000 active; AID 588497; in the data active = inhibition above about 35%, passing the limit was not always enough; inconclusive = no clear call, values can overlap the other calls
BoNT-A LC CP2 = inhibitors of botulinum neurotoxin A light chain protease | 10% of 150 active | multiplex microsphere protease cleavage assay, flow cytometry | shares compounds with BoNT-A LC inh2 | inhibition, % at 10 µM; in the data active = inhibition above about 24%
LF protease CP2 = blocks anthrax lethal factor protease | inhibition, % at 10 µM | shares compounds with BoNT-A LC inh2 | 7% of 150 active | AID 602327 | multiplex microsphere protease cleavage assay
BoNTF LC inh 2 = inhibitors of botulinum neurotoxin F light chain protease; multiplex microsphere protease cleavage assay, flow cytometry; inhibition, % at 10 µM; 7% of 150 active; AID 602336; shares compounds with BoNT-A LC inh2
A number is an active result; – = inactive; ? = inconclusive; · = no result given. Rule as the data show it, unless noted: active = inhibition above about 25%; inactive = the rest.

SMILES	MazF activator	Anthrax LF inh2	DUSP3 inh	Bead autofluor	BoNT-A LC inh2	BoNT F protease	BoNT-A LC CP2	LF protease CP2	BoNTF LC inh 2
CCOc1ccccc1OCC(=O)OCC(=O)c1c(C)[nH]c2ccccc12	–	–	·	–	–	–	–	–	–
Cc1ccc(-c2cc(NC(=O)CCl)n(-c3ccccc3)n2)cc1	–	–	–	–	–	–	·	·	·
Cc1ccccc1CNC(=O)Cc1cccs1	–	–	–	–	–	–	·	·	·
CC(=O)NCCOC(=O)Nc1cccnc1	–	–	–	–	–	–	·	·	·
COc1cc(N(C)C)ccc1C=c1c2ccccc2n2c1cc(-c1ccccc1)[n+]2C	–	–	·	–	56	–	30	–	–
COc1ccccc1Cc1c(-c2ccccc2)nc2cc(C)c(Br)c(C)n12	·	–	·	–	–	–	–	–	–
COc1ccccc1Cc1c(-c2ccc(C)cc2)nc2cc(C)c(Br)c(C)n12	·	–	·	–	–	–	–	–	–
Cc1ccc(C(=O)OCC(=O)c2c[nH]c3ccccc23)cc1	–	–	–	–	–	–	–	–	–
Cc1ccc(N2C(=O)NC(=O)/C(=C\c3cccn3C(C)(C)C)C2=O)cc1	–	–	–	–	–	–	·	·	·
Cc1ccccc1NC(=O)c1ocnc1C	–	–	–	–	–	–	·	·	·
Cc1cc(Br)ccc1SCC(=O)OCC(=O)Nc1ccc2[nH]c(=O)[nH]c2c1	–	36	·	–	–	62	–	–	–
CCc1cc2c(s1)NC(=O)CN=C2c1cccs1	–	?	–	?	?	?	·	·	·
O=C(COc1ccccc1)OCC(=O)c1c[nH]c2ccccc12	–	–	·	–	–	–	–	–	–
CCCN1CCN(c2nc3c([nH]2)c(=N)ncn3CC(O)CO)CC1 (centres undefined)	–	–	–	–	–	–	·	·	·
Cc1cc2ccccc2n1CCNC(=O)c1ccc(S(=O)(=O)N2CCCCC2)cc1	–	–	–	–	59	–	53	–	–
CCc1ccc(NC(=O)CCn2c(=O)c3cccn3c3ccccc32)cc1	–	–	–	–	–	–	·	·	·
Cc1cc(C)c(S(=O)(=O)NCCn2c(C)cc3ccccc32)c(C)c1	–	–	–	–	42	–	–	–	–
Cc1cc2ccccc2n1CCNC(=O)Cc1ccccc1	–	–	–	–	72	–	24	30	–
COc1ccc(-c2oc3c(OC)c(OC)c(OC)c(O)c3c(=O)c2OC)cc1OC	–	34	–	–	39	–	–	–	–
CCOc1ccc(NC(=O)CCCCn2c(=O)[nH]c3ccsc3c2=O)cc1	–	–	–	–	–	–	·	·	·
CCNS(=O)(=O)c1ccc(NC(=O)c2c(-c3ccccc3)noc2C)cc1	–	–	–	–	–	–	·	·	·
C=CCn1cnc2c(NCc3ccccc3)ncnc21	–	–	–	–	–	–	·	·	·
O=C(OCC(=O)c1c[nH]c2ccccc12)c1cc(Br)ccc1O	–	–	–	–	–	–	–	–	–
Cc1ccccc1-n1cc(-c2ccc(Br)cc2)nc1SCC(N)=O	–	–	–	–	–	–	·	·	·
O=C(Nc1ccc(S(=O)(=O)NCCc2ccccc2)cc1)c1ccncc1	–	–	–	–	–	–	·	·	·
SMILES	MazF activator	Anthrax LF inh2	DUSP3 inh	Bead autofluor	BoNT-A LC inh2	BoNT F protease	BoNT-A LC CP2	LF protease CP2	BoNTF LC inh 2
O=C(CCc1c[nH]c2ccccc12)NCC1COc2ccccc2O1 (centres undefined)	–	–	–	–	–	–	·	·	·
COc1ccc2cc(C3=CC(=O)CC(C)(C)C3=O)ccc2c1	–	32	·	–	–	–	–	–	–
COc1ccc(NC(=O)c2cc(S(=O)(=O)N3CCCC3)ccc2C)cn1	–	45	·	–	–	73	–	–	–
Cc1sc2ncnc(N3CCN(S(=O)(=O)c4ccccc4)CC3)c2c1C	–	–	·	–	–	–	·	·	·
CCCCC(c1nc2ccccc2[nH]1)n1c(=O)c(-c2ccccc2)nc2cc(C)c(C)cc21 (centres undefined)	·	34	·	–	30	–	–	–	–
Cc1cc(OC(=O)CCCNC(=O)OC(C)(C)C)c2c3c(c(=O)oc2c1)CCC3	–	–	–	–	–	–	·	·	·
Cc1cc2ccccc2n1CCNC(=O)C(C)C	–	60	–	–	80	–	29	34	–
CC(Sc1nnc(NC2CC2)s1)C(=O)Nc1ccc(N2CCOCC2)cc1 (centres undefined)	–	–	·	–	–	–	·	·	·
CC(=O)Nc1ccc(SC[C@H](c2ccccc2)N2CCN(CCc3ccccc3)CCC2=O)cc1	·	·	–	·	·	·	·	·	·
Cc1cc(Cl)ccc1OCC(=O)Nc1ccncc1	–	–	–	–	–	–	·	·	·
O=C(O)c1ccccc1NC(=O)N1C[C@H]2C[C@@H](C1)c1cccc(=O)n1C2	–	–	–	–	–	–	·	·	·
COc1ccccc1Cc1c(-c2ccc(F)cc2)nc2cc(C)c(Br)c(C)n12	·	–	·	–	–	–	25	–	–
Cc1cc2cc(CNC(=O)Nc3cccc(Cl)c3)ccc2n1C	–	–	–	–	48	–	–	–	–
CCCCCCCCC(c1nc2cc(C)c(C)cc2[nH]1)n1c(=O)c(-c2ccccc2Br)nc2ccccc21 (centres undefined)	·	–	·	–	–	–	28	–	–
Cc1cccc(C(=O)OCC(=O)c2c(C)[nH]c3ccccc23)c1O	–	–	·	–	–	–	–	–	–
O=C(NCCc1ccccc1)C1CCCN1C(=O)Nc1ccccc1 (centres undefined)	–	–	–	–	–	–	·	·	·
O=C(O)CN1CCN(CC(=O)O)CCN(CC(=O)O)CCN(CC(=O)O)CC1	–	–	·	–	–	63	–	–	48
Cc1cc2nc(-c3cccc(Br)c3)c(Cc3cccc(Cl)c3)n2c(C)c1Br	·	–	·	–	–	–	–	–	45
CC(C)=NNc1nc(-c2ccccc2)cs1	–	–	–	–	–	–	·	·	·
CC1(C)NC(=O)N(CCCCOc2ccc(Cl)cc2C=O)C1=O	–	–	–	–	–	–	·	·	·
COc1ccc(C(=O)OCC(=O)c2c[nH]c3ccccc23)cc1OC	–	39	·	–	37	–	28	–	–
Cc1cc2ccccc2n1CCNC(=O)C(C)Oc1ccccc1 (centres undefined)	–	–	–	–	79	–	–	–	–
CC(C)Cc1ccc(C(C)C(=O)OCC(=O)c2c[nH]c3ccccc23)cc1 (centres undefined)	–	–	–	–	–	–	–	–	–
Cc1cccc(NC(=O)NCc2ccc3c(c2)cc(C)n3C)c1	–	–	–	–	58	–	–	–	–
CCN(CC)c1ccc2cc(S(=O)(=O)c3ccc(C)cc3)c(=O)oc2c1	–	–	–	–	–	–	–	–	–

Screens as filed in PubChem BioAssay.
